# Screens (PubChem BioAssay)
# WT yeast gro inh – growth inhibition of WT yeast, mitochondrial fusion screen | mitochondrial fusion phenotypic screen, WT strain | inhibition, % at 10 µM | 190,000 compounds, 2.1% hits | AID 1362; in the data active means inhibition above about 58%; tested in S. cerevisiae
# PHOSPHO1 inh – blocks human PHOSPHO1 phosphatase activity; Q8TCT1; recombinant PHOSPHO1, absorbance phosphatase assay; inhibition, % at 13.3 µM; 290,000 compounds, 1.1% hits; AID 1565; in the data active means inhibition above about 60%
# Target sequence (Q8TCT1 whole entry, looked up): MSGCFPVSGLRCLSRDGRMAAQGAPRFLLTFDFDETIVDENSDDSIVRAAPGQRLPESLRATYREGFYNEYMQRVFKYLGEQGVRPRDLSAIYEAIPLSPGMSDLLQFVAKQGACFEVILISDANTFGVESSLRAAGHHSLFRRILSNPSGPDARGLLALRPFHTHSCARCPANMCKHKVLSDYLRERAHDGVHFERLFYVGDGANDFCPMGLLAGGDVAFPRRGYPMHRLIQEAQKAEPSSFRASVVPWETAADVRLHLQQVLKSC
# SKKanGAS inh – blocks kanamycin growth of S. pyogenes SKKanGAS strain; AID 1662; inhibition, % at 7.5 µM; 300,000 compounds, 1.3% hits; BacTiter-Glo, 6 h;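 active means mean replicate score, as percent of positive control median, at least 50; inconclusive means mean below 50 but one replicate at or above 50; inactive means mean and every replicate below 50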;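 further: strain carries kanamycin resistance gene driven by streptokinase promoter and grows in 40 µg/ml kanamycin; loss of luminescence reflects streptokinase promoter inhibition or plain growth inhibition; 0% = median of DMSO wells and 100% = positive control at its reference dose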
# TPT1 inhibitor – inhibitors of Candida albicans tRNA 2'-phosphotransferase TPT1; recombinant caTPT1, FP RNA substrate dephosphorylation; inhibition, % at 5 µM; 300,000 compounds, 0.81% hits;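 active means inhibition above the mean of all tested compounds plus 3 SD, set per screening campaign, cut at about 24% in these data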;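 further: plate controls were DMSO alone for no effect and ferristatin control at 100 nM for full effect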
# Rtt109 Vps75 – inhibitors of Candida albicans Rtt109/Vps75 histone acetyltransferase | AID 540336 | inhibition, % at 34.9 µM | 330,000 compounds, 0.16% hits | purified Rtt109/Vps75, ThioGlo CoA-SH fluorescence, 4 h;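 active means inhibition of at least 50% in every replicate; inconclusive means best replicate reaches 50% inhibition but some replicates fall short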
# Platelet DG rel – platelet dense granule release activity. human platelet-rich plasma, SFLLRN dense granule ATP release, luminescence. inhibition, %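 (compounds screened at 7.5 µM in platelet-rich plasma)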. 300,000 compounds, 0.22% hits;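 active means mean replicate score, as percent of positive control, at or above 50; inconclusive means mean below 50 but at least one replicate at or above 50; inactive means mean and every replicate below 50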
# TPT1 inh confirm – confirmation of Candida albicans TPT1 inhibitors; shares compounds with TPT1 inhibitor; recombinant caTPT1, fluorescence polarization, RNase T1 coupled; inhibition, % at 5 µM; 2,400 compounds, 74% hits; AID 2149;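 active means inhibition above the primary screen limit, the mean inhibition of all tested compounds plus 3 SD, cut at about 25% in these data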
# RNase T1 inh – counter-screen for TPT1 inhibitors: inhibitors of Aspergillus oryzae RNase T1; shares compounds with TPT1 inhibitor; RNase T1 cleavage, fluorescence polarization, 1536-well; inhibition, % at 5 µM; 2,400 compounds, 83% hits; AID 2153;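 active means inhibition above the solvent-only control well mean plus 3 SD, limit set per screening run, cut at about 23% in these data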;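 further: plate controls were DMSO wells with enzyme for no effect and wells without RNase T1 for full effect; inhibitors block cleavage so intact labeled substrate keeps polarization high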
# Target sequence (P00651 whole entry, looked up): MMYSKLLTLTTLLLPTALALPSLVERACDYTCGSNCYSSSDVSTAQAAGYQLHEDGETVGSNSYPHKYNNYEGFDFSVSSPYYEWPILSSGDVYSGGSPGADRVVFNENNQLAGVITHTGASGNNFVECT
# Starred values were filed as active, the others as inactive; ? = inconclusive; nt = no result given. Compounds with a hit are over-represented: about 3.9% of the library has one in this group of screens.
SMILES,WT yeast gro inh,PHOSPHO1 inh,SKKanGAS inh,TPT1 inhibitor,Rtt109 Vps75,Platelet DG rel,TPT1 inh confirm,RNase T1 inh
N/C(=N/[N+](=O)[O-])N1CCN(C(=O)c2ccc(Cl)cc2)CC1,-18.6,43.7,-1.2,-10.2,-0.3,11.0,nt,nt
CCn1c(O)c(C=Nc2ccc(N3CCOCC3)cc2)c(=O)n(CC)c1=S,-11.3,31.4,2.8,66.2*,3.4,1.3,-25.9,-35.6
COc1cc(OC)c(OC)cc1/C=C1\C(=O)NC(=O)N(Cc2ccccc2)C1=O,2.3,-5.3,1.4,12.6,9.5,-3.2,nt,nt
ClCCOCCCl,nt,nt,nt,nt,0.9,nt,nt,nt
Cc1ccc(/C=C2/C(=O)NC(=O)N(CCc3ccc(F)cc3)C2=O)o1,-3.2,17.9,-1.1,27.4*,-1.0,-1.2,6.4,13.7
CN1C(=O)/C(=C/c2cccn2-c2ccc3ccccc3c2)C(=O)NC1=S,27.4,-2.6,?,38.0*,-0.8,6.8,16.9,20.6
CCN(CC)c1ccc(/C=C2/C(=O)NC(=O)N(Cc3ccco3)C2=O)cc1,12.9,-3.4,-14.0,47.8*,12.8,-4.0,94.2*,107.4*
Nc1ccncc1Cl,7.8,-25.3,-5.3,1.9,-8.7,1.8,nt,nt
Cc1ccccc1N1C(=O)CC(=O)N(c2ccccc2C)C1=O,-6.0,-17.0,-17.1,30.6*,1.2,-11.3,14.7,22.1*
COc1ccc(-n2nc(C(=O)NCC(=O)N3CCC4(CC3)OCCO4)c3ccccc3c2=O)cc1Cl,nt,47.9,3.0,-0.9,4.8,8.9,nt,nt
COc1ccc(N2C(=O)NC(=O)/C(=C\c3cn(C)c4ccccc34)C2=O)cc1,nt,nt,0.6,66.9*,-16.6,13.3,68.4*,70.8*
COCCN1C(=O)NC(=O)/C(=C\c2ccc(F)cc2)C1=O,-21.8,43.1,3.8,2.5,-0.5,-3.9,nt,nt
COCCNC(=O)Cn1cc(/C=C2\C(=O)NC(=O)N(c3ccccc3F)C2=O)c2ccccc21,nt,28.0,-9.3,26.5*,3.8,0.7,10.4,18.7
COc1cc([C@@H]2c3cc4c(cc3[C@@H](OC)[C@H]3COC(=O)[C@H]23)OCO4)cc(OC)c1O,nt,17.7,2.0,2.5,-5.1,3.8,nt,nt
CC(C)c1ccc(N2C(=O)NC(=O)/C(=C\C=C\c3ccco3)C2=O)cc1,4.1,-7.7,7.4,130.4*,nt,8.0,109.9*,105.9*
CCOc1ccccc1N1C(=O)CC(=O)NC1=O,nt,26.3,-10.6,8.3,-1.8,2.8,nt,nt
CN(C)c1ccc(/C=C2\C(=O)NC(=O)N(CCc3ccc(F)cc3)C2=O)cc1,nt,9.0,2.0,29.6*,5.6,-2.6,66.8*,86.5*
COc1ccc(CN2C(=O)NC(=O)/C(=C\c3ccco3)C2=O)cc1,0.2,-32.7,-6.8,79.9*,2.8,2.1,32.9*,47.1*
O=c1[nH]c(=O)n(C2CCCCC2)c(O)c1C=Nc1ccc(N2CCOCC2)cc1,-10.8,-12.9,-2.5,2.2,2.4,-14.4,nt,nt
O=c1[nH]c(=S)n(-c2ccc(Cl)cc2)c(O)c1C=Nc1ccc(N2CCOCC2)cc1,-0.3,17.9,1.7,29.9*,?,-1.7,-49.0,-32.5
Cc1cc(/C=C2/C(=O)NC(=O)N(Cc3ccco3)C2=O)c(C)n1-c1ccccc1,10.8,-2.2,-2.9,23.1,0.4,-23.6,nt,nt
O=C1NC(=O)N(Cc2ccccc2)C(=O)/C1=C/C=C/c1ccco1,nt,44.8,nt,75.5*,-3.7,0.1,50.1*,67.8*
COc1ccc([N+](=O)[O-])cc1N=Cc1c(O)n(CCc2ccccc2)c(=O)n(C(C)C)c1=O,21.3,-5.0,15.9,37.9*,nt,4.2,5.9,14.9
Cc1ccc(N2C(=O)NC(=O)/C(=C\c3cc(C)n(-c4sc5c(c4C#N)CCCC5)c3C)C2=O)cc1,9.6,-6.0,1.0,25.9*,5.4,-5.6,36.1*,49.6*
COc1ccc(CN2C(=O)NC(=O)/C(=C/c3ccc([N+](=O)[O-])s3)C2=O)cc1,nt,-14.3,12.8,27.0*,28.3,2.3,55.9*,72.0*
CCc1nnc(NS(=O)(=O)c2ccc(N=Cc3c(O)n(-c4ccc(Cl)cc4)c(=O)[nH]c3=O)cc2)s1,-13.5,-5.1,-12.4,40.3*,0.4,11.3,8.2,14.1
